Records with an inconclusive call do not appear. Where a call stands in place of a potency, no number is given. The source made the active and inactive calls. Calls come from the whole dose curve; as a rule, active = well fitted inhibition curve with a large enough effect; inconclusive = small, poorly fitted or top-dose-only effect; inactive = flat fitted curve, though single readings scatter.
Potency is the fitted concentration of half-maximal effect.

The test can be described thus: P-glycoprotein substrates identified in KB-8-5-11 adenocarcinoma cell line, qHTS therapeutic library screen (AID 1346987). Note: nearly all actives have a fitted effect of over 65% in size. Particulars: KB-8-5-11 (P-gp overexpressing) viability, CellTiter-Glo, 72 h; series mostly up to 44.5 µM. Summed up:
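In this qHTS, P-gp-rich KB-8-5-11 cells received library compounds across a concentration range. Viability was quantified by luminescence after 72 h at 37 degree C.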
In the case of `C[C@@H]1O[C@@H](O[C@@H]2[C@@H](O)[C@H](O[C@H]3CC[C@@]4(C)C(CC[C@]5(C)C4CC=C4[C@@H]6CC(C)(C)CC[C@]6(C(=O)O[C@@H]6O[C@H](CO)[C@@H](O)[C@H](O)[C@H]6O)CC[C@]45C)C3(C)C)O[C@H](C(=O)O)[C@H]2O)[C@H](O)[C@H](O)[C@H]1O` (stereo partly drawn), the activity change, negative = cytotoxicity was 7.63% [at 9.29 µM] (inactive).
In the case of `C#CCN(Cc1cc2c(=O)[nH]c(C)nc2cc1Br)c1ccc(C(=O)NCc2cccnc2)cc1`, the Potency is 0.259 µM (active).
The same measure, in the same setting: the entry for `CC1=C(CCC(C)CC(=O)O)[C@@]2(C)CCCC(C)(C)C2CC1=O` (stereo partly drawn) is “inactive”; for `CON(C)C(=O)[C@H](O)[C@H](Cc1ccccc1)NC(=O)c1cc2cc(Cl)ccc2[nH]1` it is “inactive”.
On the same count and under the same terms, the figure for `CC(C)(C)Nc1nc2cc(Cl)c(Cl)cc2nc1S(C)(=O)=O` is 14.6 µM (active); for `C[C@]12C=C[C@@]3(CCC4[C@](C)(CO)CCC[C@@]4(C)C3CC1)C2` (stereo partly drawn) it is “inactive”; for `CC(=O)O[C@H]1C[C@@]2(C)[C@@H](CC[C@H]3[C@@]4(C)C=CC(=O)[C@@H](C)[C@@H]4[C@H](O)C(=O)[C@@]32C)/C1=C(/CCC=C(C)C)C(=O)O` it is “inactive”.
In the case of `CC1CC(=O)C2=C(CCC3(O)C(O)c4c(O)cccc4C(=O)C23O)C1` (stereo not drawn), the Potency result is “inactive”.
The same measure, in the same setting: the entry for `CCc1c(C)nc2c(-c3cnn(-c4cc(CO)ccn4)c3)c[nH]n2c1=O` is “inactive”; for `COc1c2c(c(C)c3c1C(=O)OC3)OC1(C)CC(O)C34OC(OC)(CC(OC(C)=O)C3(C)C1C2)OC4(C)C` (stereo not drawn) it is “inactive”; for `CC(C)C(CO)Nc1nc(Nc2cc(N)cc(Cl)c2)c2ncn(C(C)C)c2n1` (stereo not drawn) it is 7.31 µM (active).
On the same count and under the same terms, the entry for `CN1C2CCC1CC(OC(=O)[C@H](CO)c1ccccc1)C2` (stereo partly drawn) is “inactive”.
In the case of `COC1CC(O[C@H]2CC[C@@]3(C)C(=CC[C@]4(O)C3[C@H](OC(C)=O)[C@@H](OC(=O)c3ccccc3)[C@]3(C)[C@@H](C(C)=O)CC[C@@]34O)C2)OC(C)C1OC1CC(OC)C(OC2CC(OC)C(OC3OC(C)C(OC4OC(CO)C(O)C(O)C4O)C(OC)C3O)C(C)O2)C(C)O1` (stereo partly drawn), the activity change, negative = cytotoxicity is 1.94% [at 9.29 µM] (inactive).
As for `O=C(C(c1ccccc1)c1ccccc1)N1CCN(CC(O)COc2cccc3ncccc23)CC1` (stereo not drawn), the Potency result is “inactive”.
Regarding `C=C1C(OC2OCC(O)C(O)C2O)CC2C(C)(C)C(O)CCC2(C)C1CC/C(C)=C\CO` (stereo not drawn), the Potency result was “inactive”.
Still for that read-out and setting: the entry for `C=C1OC2CC(C(=O)O)C=CC2NC1=O` (stereo not drawn) is “inactive”; for `CC1(C)CCC[C@]2(C)[C@H]3CC(=O)O[C@]3(C)CC[C@@H]12` it is “inactive”.
Take `COc1ccc(CC2C(=O)NC(C)C(=O)N(C)C3Cc4ccc(cc4)Oc4cc(ccc4OC4OC(CO)C(O)C(O)C4O)CC(C(=O)NC(C)C(=O)NC(C)C(=O)N2C)N(C)C3=O)cc1` (stereo not drawn): the activity change, negative = cytotoxicity is -5.43% [at 9.29 µM] (inactive).
On to `CC1=CC(=O)CC(C)(C)C1CCC(C)O[C@@H]1O[C@H](CO[C@@H]2OC[C@@H](O)[C@H](O)[C@H]2O)[C@@H](O)[C@H](O)[C@H]1O` (stereo partly drawn), for which the Potency entry is “inactive”.
As for `CC(O)/C=C/C1(O)C2(C)COC1(C)CC(O)C2` (stereo not drawn), the Potency entry is “inactive”.
`CC(=O)O[C@@H](CO[C@@H]1O[C@H](CO)[C@H](O)[C@H](O)[C@H]1O)[C@]1(C)C=C2CC[C@@H]3C(C)(C)[C@@H](O)CC[C@@]3(C)[C@@H]2CC1`: the Potency result is “inactive”.
For the molecule `O=C(COc1cccc2c(=O)[nH]ccc12)c1ccccc1`, the Potency entry is “inactive”.
The same measure, in the same setting: the entry for `CC(O)CCC1C(CO[C@@H]2O[C@H](CO)[C@@H](O)[C@H](O)[C@H]2O)CC(O)CC1(C)C` (stereo partly drawn) is “inactive”.
`CC(C)c1cc2c(c(O)c1O)[C@@]13CCCC(C)(C)[C@@H]1[C@H](OC3=O)C2=O`: the Potency entry was “inactive”.
For the molecule `CC1=CC(=O)CC(C)(C)[C@@]1(O)CC[C@@H](C)O[C@@H]1O[C@H](CO)[C@@H](O)[C@H](O)[C@H]1O`, the Potency result was “inactive”.
The same measure, in the same setting: the entry for `COc1ccc(C2COc3cc(O)ccc3C2)c(O)c1` (stereo not drawn) is “inactive”; for `CC(C)c1cc(C(=O)N2CC[C@H](NC(=O)C3CC3)C2)n[nH]1` it is “inactive”; for `CC(=O)OC[C@@]12C(=O)C[C@@H](C)[C@]3(C[C@@H](c4ccoc4)O[C@H]3OC(C)=O)[C@H]1CCC[C@]21CO1` it is “inactive”.
Same read-out and setting: the entry for `CC(C)CC(=O)OC1OC=C(CO[C@@H]2O[C@H](CO)[C@@H](O)[C@H](O)[C@H]2O)C2CC(O)C(O)(CO)C12` (stereo partly drawn) is “inactive”; for `Cc1ccccc1NC(=O)Nc1ccc(CC(=O)N(C)[C@@H](CC(C)C)C(=O)NCC[C@H](NC(=O)[C@@H]2CCCN2S(=O)(=O)c2cc(Cl)cc(Cl)c2)C(=O)O)cc1` it is “inactive”; for `NC(=O)c1cnc(NCCc2ccc(O)c(Cl)c2)nc1NCc1ccccc1` it is 10.3 µM (active).
Turning to `CN(C)C/C=C/C(=O)Nc1cccc(C(=O)Nc2cccc(Nc3ncc(Cl)c(-c4c[nH]c5ccccc45)n3)c2)c1`, the Potency is 13 µM (active).
As for `COc1ccc2nc(S(=O)(=O)Cc3ncc(C)c(OC)c3C)[nH]c2c1`, the Potency result is “inactive”.
In the case of `COC(=O)c1c(C)cc(OC(=O)c2c(C)cc(OC)cc2OC)cc1O[C@@H]1O[C@H](CO)[C@@H](O)[C@H](O)[C@H]1O`, the Potency result was “inactive”.
On the same count and under the same terms, the entry for `Cc1cc(O)cc(O[C@@H]2O[C@H](CO)[C@@H](O)[C@H](O)[C@H]2O)c1` is “inactive”; for `COc1cc(C)c(C(=O)Oc2cc(C)c(C(=O)Oc3cc(C)c(C(=O)NC(C)C(=O)O)c(O)c3)c(O[C@@H]3O[C@H](CO)[C@@H](O)[C@H](O)[C@H]3OC(C)=O)c2)c(OC)c1` (stereo partly drawn) it is “inactive”; for `CC(C)CN(C[C@@H](O)[C@H](Cc1ccccc1)NC(=O)O[C@@H]1CO[C@H]2OCC[C@H]21)S(=O)(=O)c1ccc(N)cc1` it is “inactive”.
On the same count and under the same terms, the figure for `COc1ccc(-c2ccc3c(N4CCOCC4)nc(N4CC(C)OC(C)C4)nc3n2)cc1CO` (stereo not drawn) is 0.651 µM (active).

(Values after PubChem BioAssay (NCATS).)
